The results in this text go back to PubChem BioAssay (NCI).

Test systems include NCI-H23 lung; NCI-H226 lung; NCI-H322M lung; HOP-62 NSCLC; NCI-H460 lung; HOP-92 NSCLC; NCI-H522 lung; A549/ATCC NSCLC; 786-0 renal; COLO 205 colon.
Common to all, as to assay: NCI-60 one-dose screen, 48 h (100 = growth as untreated, 0 = no growth, -100 = all killed)
Conditions in all cases: 10 µM

About 83,000 compounds went through this panel and 20% of them were active in at least one assay; those are over-represented in the sample as a whole.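 Percent growth is the endpoint: 0 to 100 indicates growth inhibition (40 means 60% inhibition), 0 means no net growth, and negative values indicate cell death.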 Unmarked numbers belong to inactive results. The source made the active and inactive calls. How the source made its calls: active means growth percent below 10; inactive means the rest.

Regarding `CCCSc1nc(NC2CC2)c(C#N)c(-c2ccc(OC)cc2)n1`, the growth in the test with NCI-H23 lung was 96.4%; with NCI-H226 lung, 99.4%; in the test on NCI-H322M lung, 89.3%; in the test with HOP-62 NSCLC it was 84.6%; with NCI-H460 lung, 85.6%; with HOP-92 NSCLC, 77.7%. The growth in the test on NCI-H522 lung was 93.3%; in the test with A549/ATCC NSCLC, 71.8%; in the test with 786-0 renal, 77.1%; with COLO 205 colon it was 134%.

On to `CCC(C)S(=O)(=O)c1oc(-c2ccc(C)cc2)nc1S(=O)(=O)c1ccccc1` (stereo not given), for which the growth with NCI-H23 lung is -86.8% (active); with NCI-H226 lung, -10.3% (active); with NCI-H322M lung it was 65.1%; with HOP-62 NSCLC it was 28.7%; with NCI-H460 lung it was -13.9% (active); in the test with HOP-92 NSCLC, -74.6% (active). Besides, the growth is -98.7% (active) in the test on NCI-H522 lung, 35.9% with A549/ATCC NSCLC, -48.8% (active) with 786-0 renal and -85.5% (active) in the test with COLO 205 colon.

For `Cc1cc(C)nc(SCC(=O)Nc2ccc(S(N)(=O)=O)cc2)n1`, the growth in the test on NCI-H23 lung was 100%; in the test with NCI-H226 lung it was 98.5%; in the test with NCI-H322M lung, 102%; in the test with HOP-62 NSCLC, 108%; in the test with NCI-H460 lung, 134%; in the test with HOP-92 NSCLC it was 101%. Also, the growth was 95.9% in the test on NCI-H522 lung, 103% in the test with A549/ATCC NSCLC, 105% in the test on 786-0 renal and 124% with COLO 205 colon.

With `CN1CCN(c2ccc(Nc3nc(N4CCN(S(=O)(=O)c5ccc(Cl)cc5)CC4)c4sccc4n3)cc2)CC1`, the growth in the test on NCI-H23 lung was 46.6%; with NCI-H226 lung, -22.2% (active); in the test on NCI-H322M lung, 74.5%; in the test on HOP-62 NSCLC, 71.4%; in the test with NCI-H460 lung, -70.6% (active); in the test with HOP-92 NSCLC, 69.1%. Also, the growth in the test on NCI-H522 lung is -82.7% (active); with A549/ATCC NSCLC it was 22%; in the test with 786-0 renal, -62.9% (active); with COLO 205 colon it was -77.9% (active).

On to `O=C(NO)c1ccc(Cn2ccc3c(Nc4ccccc4)ncnc32)cc1`, for which the growth in the test on NCI-H23 lung is -87.2% (active); with NCI-H226 lung it was 32%; in the test with NCI-H322M lung, 42.7%; in the test on HOP-62 NSCLC it was 14.4%; in the test with NCI-H460 lung, 13.1%; with HOP-92 NSCLC it was -16.3% (active). Also, the growth is -40.4% (active) in the test with NCI-H522 lung, 25.3% in the test on A549/ATCC NSCLC, 31% in the test on 786-0 renal and -84.9% (active) in the test on COLO 205 colon.

Turning to `CC(C)C1=C[C@@]23CC[C@@H]4[C@](C)(CCC[C@]4(C)C(=O)NCc4ccccc4)[C@H]2C[C@@H]1[C@H]1C(=O)CCC(=O)[C@H]13`, the growth was 59% with NCI-H23 lung; 40.7% in the test with NCI-H226 lung; 93.4% in the test with NCI-H322M lung; 94.4% in the test with HOP-62 NSCLC; 84.5% in the test on NCI-H460 lung; 68.9% in the test with HOP-92 NSCLC. Further, the growth in the test on NCI-H522 lung was -12.5% (active); in the test on A549/ATCC NSCLC, 81.6%; in the test on 786-0 renal it was 87.2%; with COLO 205 colon, 103%.

On to `O=C1CCC(N2Cc3cc(NC(=O)COc4ccccc4)ccc3C2=O)C(=O)N1` (stereo not given), for which the growth was 101% with NCI-H23 lung; 48.1% in the test with NCI-H226 lung; 80.3% in the test with NCI-H322M lung; 65.7% in the test with HOP-62 NSCLC; 113% in the test on NCI-H460 lung; -0.508% (active) in the test with HOP-92 NSCLC. Also, the growth in the test with NCI-H522 lung was 91%; in the test with A549/ATCC NSCLC, 85%; in the test on 786-0 renal, 71.8%; with COLO 205 colon, 74.6%.

For the compound `CN1CCN(c2ccc(Nc3nc(NCCNC(=O)c4ccc(C(F)(F)F)cc4)c4sccc4n3)cc2)CC1`, the growth in the test with NCI-H23 lung was 49.3%; in the test with NCI-H226 lung it was 72.3%; in the test on NCI-H322M lung, 28.3%; in the test with HOP-62 NSCLC, 19.4%; with NCI-H460 lung it was 16.7%; in the test on HOP-92 NSCLC, -15.3% (active). In addition, the growth in the test on NCI-H522 lung was 24.6%; in the test on A549/ATCC NSCLC, 28.1%; in the test with 786-0 renal it was -56.6% (active); in the test with COLO 205 colon it was -87.6% (active).

Turning to `CCOC(=O)c1sc(N/N=C(\C)c2ccc3c(c2)Nc2ccccc2S3)nc1C`, the growth was 13.9% in the test on NCI-H23 lung; 34.8% with NCI-H226 lung; 45.2% in the test with NCI-H322M lung; 43.7% with HOP-62 NSCLC; 5.63% (active) in the test on NCI-H460 lung; -9.2% (active) with HOP-92 NSCLC. In addition, the growth was 30.9% with NCI-H522 lung, 29.2% with A549/ATCC NSCLC, 33.6% in the test with 786-0 renal and -42.2% (active) with COLO 205 colon.

In the case of `COc1ccc(C(=O)CSc2nnc(-c3c[nH]c4ccccc34)n2-c2ccccc2)cc1`, the growth was 56.5% in the test with NCI-H23 lung; 0.0587% (active) with NCI-H226 lung; 58.3% in the test with NCI-H322M lung; 8.82% (active) in the test with HOP-62 NSCLC; 65.5% with NCI-H460 lung; 7.9% (active) with HOP-92 NSCLC. Also, the growth in the test on NCI-H522 lung is 45.7%; in the test on A549/ATCC NSCLC, 74%; in the test with 786-0 renal, 45.2%; with COLO 205 colon, 84.8%.

Regarding `O=C1c2ccccc2C(=O)c2c1c(C(=O)c1ccc(Cl)cc1)n1c2ccc2c3ccccc3ccc21`, the growth with NCI-H23 lung is 96%; in the test with NCI-H226 lung, 103%; with NCI-H322M lung, 113%; in the test on HOP-62 NSCLC, 92.5%; in the test with NCI-H460 lung it was 109%; in the test with HOP-92 NSCLC, 98.6%. Moreover, the growth in the test on NCI-H522 lung is 93.5%; with A549/ATCC NSCLC it was 102%; with 786-0 renal, 110%; in the test on COLO 205 colon, 128%.

On to `O=c1oc2ccc(-c3ccc(F)cc3F)cc2c(=O)n1-c1ccc(Cl)c(C(F)(F)F)c1`, for which the growth is -42.7% (active) in the test on NCI-H23 lung; -18.8% (active) in the test on NCI-H226 lung; -2.17% (active) with NCI-H322M lung; -18.8% (active) in the test with HOP-62 NSCLC; 8.48% (active) in the test on NCI-H460 lung; -19.4% (active) with HOP-92 NSCLC. Further, the growth with NCI-H522 lung is -12.6% (active); in the test with A549/ATCC NSCLC it was 15%; with 786-0 renal, 7.66% (active); with COLO 205 colon it was -81.3% (active).

With `O=C(c1ccc(Cl)cc1)C1[C@H](c2ccc(Br)cc2)[C@@H](c2ccccc2)NC12C(=O)Nc1ccc(Br)cc12` (stereo not given in full), the growth in the test on NCI-H23 lung was -92.7% (active); with NCI-H226 lung it was -90.5% (active); in the test with NCI-H322M lung, -59.3% (active); with HOP-62 NSCLC, -80.3% (active); in the test on NCI-H460 lung, -62.5% (active); in the test with HOP-92 NSCLC, -72.7% (active). The growth is -82% (active) in the test on NCI-H522 lung, -51.5% (active) with A549/ATCC NSCLC, -80.4% (active) with 786-0 renal and -88.2% (active) in the test on COLO 205 colon.
